What was measured:
Assay in all cases: PBM binding z-score (relative to random genomic background probes); higher = stronger binding; sequences stand for … in GC…GCGATTGACAGCGTAGAATGAAGG
[1] = test system: FXR:RXRa (NR concentration 270 nM, RXRa partner concentration 90 nM)
Outline: (§1)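 Antibodies against each partner of ligand-free nuclear receptor dimers (one per run) detected binding on custom Agilent 4×180K protein-binding microarrays after 1 h incubation. The double-stranded probes had 34-nt variable regions carrying direct-repeat seeds, single-nucleotide variants, half-site ablations and random human genomic background sequences. Binding z-scores, from regression-normalized fluorescence, use the random background probes as reference.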

[2] = test system: LXRa:RXRa (NR concentration 270 nM, RXRa partner concentration 90 nM)
Outline: as §1

[3] = test system: LXRa homodimer (NR concentration 270 nM)
Outline: as §1

[4] = test system: LXRb:RXRa (NR concentration 270 nM, RXRa partner concentration 90 nM)
Outline: as §1

[5] = test system: LXRb homodimer (NR concentration 270 nM)
Outline: as §1

[6] = test system: PPARa:RXRa (NR concentration 270 nM, RXRa partner concentration 90 nM)
Outline: as §1

[7] = test system: PPARg:RXRa (NR concentration 180 nM, RXRa partner concentration 90 nM)
Outline: as §1

[8] = test system: PPARg:RXRa 270nM:90nM, anti-RXR (NR concentration 270 nM, RXRa partner concentration 90 nM)
Outline: as §1

[9] = test system: PPARg:RXRa 30nM:10nM, anti-RXR (NR concentration 30 nM, RXRa partner concentration 10 nM)
Outline: as §1

[10] = test system: PPARg:RXRa 90nM:30nM, anti-RXR (NR concentration 90 nM, RXRa partner concentration 30 nM)
Outline: as §1

[11] = test system: PPARg:RXRa DBDmut IVT, anti-RXR (DBD mutation: RXRa K156A/R161A, NR concentration 270 nM, RXRa partner concentration 90 nM)
Outline: as §1

[12] = test system: PPARg:RXRa IVT, anti-PPARg (NR concentration 270 nM, RXRa partner concentration 90 nM)
Outline: as §1

[13] = test system: PPARg DBDmut:RXRa IVT, anti-PPARg (DBD mutation: PPARg1 K132A/R137A, NR concentration 270 nM, RXRa partner concentration 90 nM)
Outline: as §1

[14] = test system: PPARg DBDmut IVT, anti-PPARg (DBD mutation: PPARg1 K132A/R137A, NR concentration 270 nM)
Outline: as §1

[15] = test system: PPARg homodimer (NR concentration 180 nM)
Outline: as §1

[16] = test system: PXR:RXRa (NR concentration 270 nM, RXRa partner concentration 90 nM)
Outline: as §1

[17] = test system: PXR homodimer (NR concentration 270 nM)
Outline: as §1

[18] = test system: RARa:RXR (NR concentration 270 nM, RXRa partner concentration 90 nM)
Outline: as §1

[19] = test system: RARa homodimer (NR concentration 270 nM)
Outline: as §1

[20] = test system: RARb:RXRa (NR concentration 270 nM, RXRa partner concentration 90 nM)
Outline: as §1

Sequence	PBM binding z-score [1]	PBM binding z-score [2]	PBM binding z-score [3]	PBM binding z-score [4]	PBM binding z-score [5]	PBM binding z-score [6]	PBM binding z-score [7]	PBM binding z-score [8]	PBM binding z-score [9]	PBM binding z-score [10]	PBM binding z-score [11]	PBM binding z-score [12]	PBM binding z-score [13]	PBM binding z-score [14]	PBM binding z-score [15]	PBM binding z-score [16]	PBM binding z-score [17]	PBM binding z-score [18]	PBM binding z-score [19]	PBM binding z-score [20]
AGTCAAAGTTCAGTACGAGGTAACGTAAAGCACG	3.32	3.34	1.28	1.83	0.584	2.76	3.76	4.15	1.8	2.93	-0.11	1.83	0.68	0.981	1.69	3.02	1.72	2.35	1.06	4.11
ATCCAAAGGTCGTGAGGTGAGTATACAGAAAGGC	5.79	4.82	0.975	3.77	0.687	5.37	5.62	5.62	2.33	4.08	0.752	2.92	1.39	0.827	1.97	3.64	0.629	4.91	1.46	4.4
TCATATAGGTAATACAGGTGAATGTCGGCATCTA	1.12	1.39	0.495	0.986	0.337	1.84	1.73	2.58	4.19	3.28	4.3	3.5	1.54	1.28	1.27	0.727	0.579	1.2	1.94	0.634
ATCTCTAGCTAAAGTTCAGTGAAAGATCGATAGA	0.485	1.83	1.89	1.01	0.585	1.74	1.63	3.25	1.53	2.85	-0.514	0.413	0.743	0.86	1.51	1.8	1.85	1.04	1.01	2.68
TAGCCTAGGTCATTCAGGGGCCATTATAGAAAGC	4.21	4.32	1.34	3.81	1.44	3.96	2.32	2.45	0.349	1.57	1.86	3.06	0.753	0.98	2.02	3.3	0.128	3.79	0.894	3.98
TCAATGAGGTTATAAGATCAGGGAACGTTGCAAA	1.62	1.48	-0.0675	1.39	-0.169	2.7	1.07	2.15	2.81	2.66	2.23	0.886	-0.23	0.398	0.29	0.939	-0.134	1.47	0.789	1.31
CGTCCAAGGTCATAGGAGGTGAGTGAAGACAGAT	7.28	5.61	1.23	4.25	0.462	5.79	4.94	5.08	1.98	3.99	2.78	4.36	0.426	0.754	2.6	4.84	1.4	4.65	0.644	5.24
ATCTCTAGGAAAGACTCAGTTCAGTGAAGAACGC	0.193	0.324	0.437	0.164	0.531	-0.385	-0.00135	-0.209	-0.24	-0.119	-0.0594	-0.318	0.245	0.852	0.978	0.737	1.37	0.199	0.964	0.144
ATCGAAAGGTCGAAGGTGAGTAGACCCACCCGAA	4.66	3.33	-0.000535	2.34	0.52	4.56	4.92	4.7	1.93	4.2	-0.178	1.89	-0.438	0.456	1.74	2.69	0.121	4.23	0.557	3.83
TCTAGCAGGCCAGAGGGTCAATCAAGAGGTACGG	1.44	1.33	-0.494	1.43	-1.31	2.66	1.61	3.01	2.27	2.91	0.793	0.929	-2.08	-0.99	1.31	1.76	-0.442	2.63	-0.831	2.25
ATACCAAGGTGATCGTGAGGTAGTTGATACTAAC	0.206	-0.121	-0.314	-0.148	-0.349	0.00448	0.267	-0.218	-0.0247	-0.173	0.454	0.993	1.09	0.92	-0.0605	-0.117	0.172	-0.156	0.171	0.566
GCATATAGGTAATCCAAGGTGAAAGTCCGATTGT	2.37	2.66	0.0628	0.738	-0.267	1.76	1.15	1.24	0.358	0.949	4.62	3.17	0.831	0.665	1.03	0.638	0.241	1.53	0.647	0.51
CTTCAAAGTTCAAGGTAACGTAACAGAAAGCAGC	5.99	5.87	3.59	3.5	1.19	4.48	2.86	3.83	1.15	2.43	0.401	1.36	0.994	1	2.93	4.18	2.67	3.32	1.72	5.1
GTACCAAGTTGAATAGGTCGTTGATGAGTAGGCG	0.0295	0.289	-0.317	0.163	-0.262	0.893	0.208	0.125	-0.197	-0.278	-0.264	0.17	0.192	0.767	0.638	0.225	0.216	0.609	0.578	0.926
GGTCGGAGGACAAGGTCAGAGCTTTGTCCGTAGA	2.18	1.7	-0.109	1.42	-0.689	2.43	0.581	1.58	-0.506	0.714	0.195	1.61	-0.429	-1.06	1.09	1.63	0.0611	1.82	-0.267	3.62
AATACAGGGTCATCGTAGGCCAGAATACGCACAG	7.14	6.31	2.07	4.74	1.07	5.64	6.6	5.68	2.64	4.45	2.86	4.2	1.53	0.878	1.87	4.6	0.787	4.56	1.11	4.31
GCTATTAGTTGAAAGGTCAACCGAATGATTCTCG	5.42	6.07	4.71	5.26	1.55	5.77	7.71	6.96	6.56	7.52	1.5	3.85	0.539	0.804	3.47	5.54	1.29	6.55	1.86	4.97
GCGACTGGGGCAAAGCAGGTTACAATAAGGTTGG	0.383	0.245	-0.467	0.623	-0.699	1.6	1.48	1.49	0.224	0.898	4.73	3.71	-0.466	-0.774	0.387	0.661	-0.376	0.904	-0.625	1.06
GATACAGGGCCAGCTAGAGGCCAGAGTATGGAAA	-0.612	-0.872	-0.883	-1.08	-1.43	-0.738	0.208	-0.6	-0.543	-0.645	-0.745	-0.681	-0.858	-1.22	-0.793	-0.72	-0.244	-0.464	-0.203	0.56
GGAACGAGGGCATTCGAGTTGATATCATGGCGAT	1.43	2.06	-0.497	0.289	-0.383	1.64	1.04	0.683	0.332	0.448	2.99	2.26	-0.118	-0.698	0.277	3.8	1.54	0.922	-0.657	1.78
CGTCCAAGGTCAGCAGATCAGTGAAAGCGACGTG	5.09	3.1	-0.179	2.21	-0.172	3.95	2.5	2.9	0.511	1.51	2.68	2.66	0.547	-0.498	2.2	2.49	0.4	3.08	0.548	5.02
TCACATAGGTAAACAGGTGAAAGTCCGTAAGTTA	0.14	0.698	0.285	0.803	-0.368	2.06	1.27	2.75	3.62	3.11	2.55	2.23	0.587	0.655	1.1	0.542	0.449	0.976	-0.0341	0.847
CGTCCAAGGCCAATGCTAGGTCAGTGAAAGCATT	0.0419	-0.0335	0.187	-0.036	-0.831	0.242	-0.45	-0.432	-1.33	-0.866	-0.0283	0.421	-0.963	-1.46	0.131	0.224	-0.267	0.552	-1.03	2.19
CATACAGGGTCAGCTAGGCCAGAGGAGGGACGGC	4.49	3.1	-0.068	2.08	0.388	4.31	3.63	2.81	0.595	1.67	0.736	2.07	1.18	1.1	1.66	2.15	-0.08	3.04	0.169	4.16
CCTGCTAGGTCATGGACAGCTAATCTACAGTATG	3.61	2.77	-0.434	1.75	-0.251	3.61	2.53	2.8	0.906	1.75	4.72	3.72	0.434	0.0292	0.812	1.4	-0.443	2.53	0.184	3.84
ATCGAACGGTCGAAGGTGAGTATACCCACCCGAA	-0.145	-0.0927	-0.458	-0.384	-0.206	0.517	1.03	1.22	0.0354	0.698	-0.97	0.443	0.226	-0.543	-0.177	-0.254	-0.523	0.0689	-0.549	1.05
CCTTACGGGTCACTGACAGGTGATAGCATTTGGA	6.8	5.19	0.411	4.32	-0.315	5.68	4.86	4.97	1.83	4	3.73	3.99	0.64	-0.737	2.47	4.3	0.473	5.06	0.945	4.15
TAATATAGGTAAATGCTAGGTGAAAGTCCGATCT	0.659	0.683	0.391	0.477	0.54	2.09	2.64	2.55	1.74	1.99	5.57	5.11	2.14	2.14	1.2	0.298	0.623	0.771	1.52	0.389

— the supplement of paper PMC6555819
